# Screens deposited in PubChem by several laboratories.
# This is a sample that favours compounds with a hit; in the whole collection about 1.4% have one here.
# CCHFV vOTU inh – CCHFV vOTU protease inhibitors, primary screen, biochemical, Pep-AMC substrate, fluorescence | Crimean-Congo hemorrhagic fever virus L polyprotein viral ovarian tumor (vOTU) protease … | inhibition, % at 11.5 µM | 370,000 tested, 0.55% active | AID 651958, 2012; in the data active = inhibition above about 30%
# SSB-PriA inh – inhibitors of Klebsiella pneumoniae PriA binding to SSB C-terminal tail, primary screen, biochemical, AlphaScreen; PriA–SSB C-terminal tail interaction (Klebsiella pneumoniae); AlphaScreen SSBct-PriA binding, biotinylated peptide; inhibition, % at 33 µM; 430,000 tested, 0.6% active; in the data active = inhibition mostly above about 37%, no sharp cut-off; inactive = mostly below about 20%
# Mtb hypoxia inh – PubChem AID 1159583; fluorescence inhibition, % (concentration not given with the values); 300,000 tested, 0.1% active; M. tuberculosis hypoxia-regulated fluorescent reporter, fluorescence; in the data active = fluorescence inhibition mostly above about 23%, no sharp cut-off; inactive = mostly below about 17%
# Sa ugtP lethal – growth inhibition of ugtP-null S. aureus, primary screen, RN4220 ugtP deletion, OD600. growth inhibition, % (concentration not given with the values). 16 h. 330,000 tested, 0.54% active; in the data active = growth inhibition above about 68%
# RN4220 kill – growth inhibition of S. aureus RN4220, primary screen, OD600 | 16 h | inhibition, % (test concentration not listed) | 330,000 tested, 0.33% active; in the data active = inhibition above about 85%
# A number is an active result; 0 = inactive; - = no result shown; ! = not active in a repeat.
SMILES,CCHFV vOTU inh,SSB-PriA inh,Mtb hypoxia inh,Sa ugtP lethal,RN4220 kill
Cc1ccc(-n2[nH]c(C)c(C=C3C=Nc4ccccc43)c2=O)cc1C,-,0,-,0,0
Cc1nc(-c2cccc(NC(=O)C(C)Oc3ccccc3)c2)cs1 (centres undefined),0,0,0,99.9,98.7
O=C(CSc1nccn1-c1ccc([N+](=O)[O-])cc1)Nc1ccc(Cl)c(Cl)c1,-,36,-,-,-
O=C(CSc1cccc2cccnc12)Nc1ccc(SC(F)F)cc1,-,85.3,-,-,-
O=C(CCCc1cccs1)NCCc1c[nH]c2ccccc12,0,46.5,0,0,0
CC(C)(C)c1ccc(-n2c(=O)[nH]c3c(C(N)=O)ncnc32)cc1,-,0,-,-,-
COc1cccc2cc(-c3nnc(NC(=O)c4ccc(N(C)C)cc4)o3)oc12,-,0,-,-,-
O=C(Nc1ccc(Nc2ccccc2)cc1)c1ccc(Cl)c([N+](=O)[O-])c1,0,52.1,0,0,0
CC(=O)c1ccc(N2CCN(C(=O)c3cccc(Oc4ccccc4)c3)CC2)cc1,0,0,0,87,0
COC(=O)C(O)(c1ccc(NC(=S)NC(=O)c2ccccc2)cc1)C(F)(F)F (centres undefined),0,0,0,89.5,0
Cc1ccc(NC(=O)C(=O)NCC2CCN(Cc3ccco3)CC2)cc1,-,0,-,-,-
O=C(CN1c2ccccc2Sc2ccccc21)NNC(=O)Nc1ccc(Cl)c(Cl)c1,0,0,0,100.8,100.3
Cc1c[nH]c2cccc(OCC(CNC(C)(C)C)OC(=O)c3ccccc3)c12 (centres undefined),0,49,0,0,0
COc1ccccc1-c1ccc(=O)n(CC(=O)Nc2cc(N3CCC(C)CC3)ncn2)n1,-,0,-,-,-
CCOC(=O)c1sc(NC(=S)NC(=O)c2ccccc2)c(C(=O)OCC)c1C,0,82!,0,0,0
COC(CNC(=O)c1ccccc1C(F)(F)F)c1ccc(C)s1 (centres undefined),-,0,-,-,-
COc1ccc(Nc2nc(NC(C)(C)C)nc(N3CCCC3)n2)c(OC)c1,0,44.5,0,0,0
Cc1ccc(C(=O)c2c(C)oc3c2C(=O)C(=O)c2ccccc2-3)cc1,-,0,-,93,109
N#Cc1ccc(C23OCCN2CCn2nc4ccccc4c23)cc1 (centres undefined),0,0,0,0,0
CCCN1CCCc2cc(CCNS(=O)(=O)Cc3ccc(F)cc3)ccc21,-,77,-,-,-
S=C(NN=Cc1ccccc1Cl)Nc1cccc(Cl)c1Cl,-,-,0,98.7,0
CCS(=O)(=O)N1CCCc2cc(NC(=O)c3ccccc3Cl)ccc21,-,0,-,-,-
O=C(COc1ccc(Cl)cc1)Nc1nnc(-c2ccc3c(c2)CCCC3)o1,0,0,0,96,100
Cc1cc(C=NNC(N)=S)c(O)c(C=NNC(N)=S)c1,-,58.6,0,0,0
Cc1cccn2cc(-c3cccc(NC(=O)c4cc(N5CCCC5)ncn4)c3)nc12,-,0,-,-,-
SMILES,CCHFV vOTU inh,SSB-PriA inh,Mtb hypoxia inh,Sa ugtP lethal,RN4220 kill
Cc1ccc2c(c1)NC(=O)c1cc(NC(=O)c3ccccc3C)ccc1O2,-,0,-,-,-
O=c1c(-c2nnc(SCc3ccc(Cl)c(Cl)c3)o2)cccn1Cc1ccccc1,0,0,0,86,0
COC(=O)[C@]12C[C@H](CC(=O)NCc3cccc(C(F)(F)F)c3)C(=O)N(CCc3ccc(OC)c(OC)c3)C1=C[C@H](C(C)C)O[C@@H]2C1CC1,0,-,-,-,-
COc1ccc(NC(=O)CCNC(=O)Cn2cnc3ccccc3c2=O)cc1OC,0,0,0,0,0
CCCN(CCC)S(=O)(=O)c1ccc(C(=O)Nc2nnc(-c3cccs3)o2)cc1,-,0,-,-,-
COc1ccccc1C1CC(=O)Oc2cc(C)c(Br)c(C)c21 (centres undefined),0,0,0,85.6,0
Oc1c(Cl)cc(Cl)c2cccnc12,0,83!,0,0,0
O=C(CN(CCc1ccccc1)Cc1ccccc1)Oc1ccccc1P(=O)(O)O,0,91.8,0,0,0
COc1ccc(-n2ccnc2SCC(=O)Nc2cccc3ccccc23)cc1,-,58,-,-,-
Cc1nnc(NC(=O)CSc2nc3c(cnn3-c3ccc(F)cc3)c(=O)[nH]2)s1,-,0,-,-,-
Cc1ccc(C=C2C(Cl)=C(Cl)C(Cl)=C2Cl)cc1,-,0,0,100,97
CN(C)CCCN(C(=O)COc1ccccc1)c1nc2cc3c(cc2s1)OCCO3,0,0,0,0,0
CN(C)CCCN(C(=O)c1ccc(C(=O)c2ccccc2)cc1)c1nc2cc3c(cc2s1)OCCO3,0,41!,0,0,0
Cc1cccc(C)c1N=C1NN=C(c2ccccc2F)CS1,0,0,0,0,0
NC(=NOC(=O)COc1ccc(Cl)cc1Br)c1ccncc1,-,0,-,-,-
COc1cc(OC)cc(C(=O)NC[C@@H](c2cccc3ccccc23)N2CCCC2)c1,-,0,-,-,-
COc1ccc(C(=O)Nc2nc(C)c3cc4c(cc3n2)OCO4)cc1,0,0,37.6,0,0
CCCCCCC[C@@H](C/C=C/CCC(=O)N(C)C/C(=C/Cl)C/C(=C\C(=O)N1CC(OC)=CC1=O)OC)OC,0,0,0,0,0
